Results on 39 compounds are retold here after PubChem BioAssay (Tox21).

Records with an inconclusive call do not appear. The source made the active and inactive calls. The call rests on the fitted dose curve.
On the % scale 0 is the no-effect control and ±100 the full control effect.

The target of one test is Acetylcholinesterase (Homo sapiens) (UniProt P22303). The test can be described thus: Acetylcholinesterase (AChE) small molecule antagonists: colormetric cell-based qHTS assay (AID 1347395). Further: nearly all actives have a fitted effect of over 30% in size. The following applies: SH-SY5Y cells AChE activity, colorimetric (Ellman); series mostly up to 115 µM; activity, negative = inhibition: at the top concentration. The method in brief: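 SH-SY5Y cells; cpd 30 min 37 C; + DTNB/acetylthiocholine, 90 min 37 C; colorimetric thiocholine read; qHTS.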
Chain of Acetylcholinesterase (Homo sapiens) (P22303 whole entry, looked up): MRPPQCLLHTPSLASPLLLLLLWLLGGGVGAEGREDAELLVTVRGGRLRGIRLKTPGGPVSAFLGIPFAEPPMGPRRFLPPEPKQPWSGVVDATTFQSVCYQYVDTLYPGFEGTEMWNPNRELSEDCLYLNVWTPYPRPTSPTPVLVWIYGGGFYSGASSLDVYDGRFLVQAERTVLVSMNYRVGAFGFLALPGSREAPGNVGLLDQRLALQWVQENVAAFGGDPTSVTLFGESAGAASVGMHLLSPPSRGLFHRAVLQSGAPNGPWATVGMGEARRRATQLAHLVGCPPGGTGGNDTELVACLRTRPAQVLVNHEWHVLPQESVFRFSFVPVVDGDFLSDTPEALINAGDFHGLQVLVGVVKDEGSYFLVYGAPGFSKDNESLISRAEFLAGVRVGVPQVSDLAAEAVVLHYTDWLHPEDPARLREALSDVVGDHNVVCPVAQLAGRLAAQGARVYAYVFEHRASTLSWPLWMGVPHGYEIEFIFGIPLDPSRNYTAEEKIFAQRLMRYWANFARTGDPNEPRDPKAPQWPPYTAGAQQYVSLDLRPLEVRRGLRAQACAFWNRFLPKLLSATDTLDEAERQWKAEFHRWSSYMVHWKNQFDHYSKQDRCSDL
Turning to `COCCc1ccc(OCC2CO2)cc1` (stereo not drawn), the “activity, negative = inhibition” value was 0.646% [at 52.9 µM] (inactive).

As for `NC(=O)c1ncn([C@@H]2O[C@H](CO)[C@@H](O)[C@H]2O)n1`, the Potency entry was “inactive”.

For `Cc1c(Cn2ccnc2)c2ccccc2n1CCC(=O)O`, the “activity, negative = inhibition” value is -0.589% [at 52.9 µM] (inactive).

As for `Nc1ccc(Oc2ccc(Cl)cc2)cc1`, the “activity, negative = inhibition” value is 1.82% (inactive).

For `CC(=O)/C(C)=C/C1C(C)=CCCC1(C)C` (stereo not drawn), the “activity, negative = inhibition” value was -0.279% (inactive).

Consider `COc1nc(N)nc2nc[nH]c12`, for which the “activity, negative = inhibition” value was -0.727% (inactive).

For the compound `O=C(Nc1ccccc1)c1cc([N+](=O)[O-])ccc1Cl`, the “activity, negative = inhibition” value is -8.7% (inactive).

Regarding `CN1C(=O)CC[C@H]1c1cccnc1`, the Potency result was “inactive”.

As to `CC(c1cc2ccccc2s1)N(O)C(N)=O` (stereo not drawn), the Potency entry is “inactive”.

On to `O=C=Nc1ccc(Cc2ccc(N=C=O)cc2)cc1`, for which the Potency entry was “inactive”.

For `CC(C)c1ccc(O)c(C(C)C)c1`, the “activity, negative = inhibition” value was 2.96% (inactive).

On to `CCC(=O)c1c(O)cc(O)cc1O`, for which the “activity, negative = inhibition” value was -0.0008% [at 52.9 µM] (inactive).

Regarding `O=C1C(N(CO)C(=O)NCO)N(CO)C(=O)N1CO` (stereo not drawn), the Potency result was “inactive”.

For `O=C(O)c1ccccc1C(c1ccc(O)cc1)c1ccc(O)cc1`, the Potency result is “inactive”.

As to `CCSC(=O)N(CC)CC`, the “activity, negative = inhibition” value was 3.58% (inactive).

Consider `CC(=O)OCC=C(C)C`, for which the “activity, negative = inhibition” value was 1.66% [at 52.9 µM] (inactive).

Regarding `CC(CC=O)CCCC(C)(C)O` (stereo not drawn), the “activity, negative = inhibition” value was 0.279% (inactive).

On to `O=Cc1ccccc1[N+](=O)[O-]`, for which the “activity, negative = inhibition” value is -2.85% (inactive).

For `COc1cc(C)c(Cc2cnc(N)nc2N)cc1OC`, the “activity, negative = inhibition” value was -7.61% [at 52.9 µM] (inactive).

Turning to `CC(C)(C#N)c1cc(Cn2cncn2)cc(C(C)(C)C#N)c1`, the Potency entry is “inactive”.

Regarding `Nc1ccn([C@@H]2O[C@H](CO)[C@@H](O)C2O)c(=O)n1` (stereo partly drawn), the “activity, negative = inhibition” value was 4.2% (inactive).

Consider `C1COC(NC(C2CC2)C2CC2)=N1`, for which the “activity, negative = inhibition” value was 0.646% [at 52.9 µM] (inactive).

For `FC(F)(F)C(F)(F)C(F)(F)C(F)(F)CCI`, the “activity, negative = inhibition” value was 0.909% [at 52.9 µM] (inactive).

Regarding `CC(=O)CCC=C(C)C`, the Potency entry was “inactive”.

With `O=[N+]([O-])c1ccccc1C(F)(F)F`, the Potency result was “inactive”.

In the case of `CC(CO)Oc1ccccc1` (stereo not drawn), the “activity, negative = inhibition” value was 0.5% (inactive).

Regarding `N[C@H]1CN(c2c(F)cc3c(=O)c(C(=O)O)cn(C4C[C@H]4F)c3c2Cl)CC12CC2` (stereo partly drawn), the “activity, negative = inhibition” value is 1.11% [at 52.9 µM] (inactive).

As to `COC(=O)c1nc(Cl)c(Cl)nc1N`, the “activity, negative = inhibition” value is -2.33% [at 52.9 µM] (inactive).

Consider `CCCC(=O)OCC(COC(=O)CCC)OC(=O)CCC`, for which the “activity, negative = inhibition” value is 1.14% (inactive).

For `CN1CCN(CCCN2c3ccccc3Sc3ccc(Cl)cc32)CC1`, the “activity, negative = inhibition” value is -3.82% [at 52.9 µM] (inactive).

For the compound `C=CC(=O)CCCCC`, the “activity, negative = inhibition” value is -0.303% (inactive).

Consider `CCCCCCC(CCCCCCCCCCC(=O)OCC(COC(C)=O)OC(C)=O)OC(C)=O` (stereo not drawn), for which the “activity, negative = inhibition” value is -3.65% [at 52.9 µM] (inactive).

As to `Cl[Si](Cl)(c1ccccc1)c1ccccc1`, the “activity, negative = inhibition” value is -2.98% (inactive).

As for `CCc1c(C(=O)NN2CCCCC2)nn(-c2ccc(Cl)cc2Cl)c1-c1ccc(Br)cc1`, the “activity, negative = inhibition” value was 5.21% (inactive).

As to `O=C(O)CNC(=O)c1ccccc1`, the “activity, negative = inhibition” value was 1.68% [at 52.9 µM] (inactive).

Turning to `CC1=NN(c2cc(Cl)c(S(=O)(=O)O)cc2Cl)C(=O)C1N=Nc1ccc(S(=O)(=O)O)cc1` (stereo not drawn), the “activity, negative = inhibition” value is 9.29% (inactive).

Take `CCN(CCCc1ccccc1)CCCc1ccccc1`: the “activity, negative = inhibition” value is -12.7% [at 52.9 µM] (inactive).

As for `COc1ccc(Nc2ccccc2)c(C)c1`, the Potency entry is “inactive”.

Regarding `OCC(O)CN1CCN(c2ccccc2)CC1` (stereo not drawn), the “activity, negative = inhibition” value is -0.41% [at 52.9 µM] (inactive).

The next test shares this target. Description: Acetylcholinesterase (AChE) small molecule antagonists: enzyme-based qHTS assay (AID 1347397). Further: nearly all actives have a fitted effect of over 55% in size. Conditions: Potency: AChE enzyme activity inhibition; outcome: AChE enzyme activity inhibition; series mostly up to 115 µM; activity change, negative = inhibition: at the top concentration. The method in brief: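 Colorimetric DTNB readout of acetylthiocholine hydrolysis, 10 min at room temperature, after 30 min room-temperature exposure of 50 mU/mL recombinant human enzyme to compound; DMSO vehicle control.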
On to `COCCc1ccc(OCC2CO2)cc1` (stereo not drawn), for which the “activity change, negative = inhibition” value was -0.406% [at 53 µM] (inactive).

Consider `NC(=O)c1ncn([C@@H]2O[C@H](CO)[C@@H](O)[C@H]2O)n1`, for which the Potency entry was “inactive”.

Take `Cc1c(Cn2ccnc2)c2ccccc2n1CCC(=O)O`: the “activity change, negative = inhibition” value is 0.948% [at 53 µM] (inactive).

In the case of `Nc1ccc(Oc2ccc(Cl)cc2)cc1`, the “activity change, negative = inhibition” value was 0.0154% (inactive).

Regarding `CC(=O)/C(C)=C/C1C(C)=CCCC1(C)C` (stereo not drawn), the “activity change, negative = inhibition” value is 0.264% (inactive).

In the case of `COc1nc(N)nc2nc[nH]c12`, the “activity change, negative = inhibition” value was -0.848% (inactive).

Turning to `O=C(Nc1ccccc1)c1cc([N+](=O)[O-])ccc1Cl`, the “activity change, negative = inhibition” value was -1.71% (inactive).

Consider `CN1C(=O)CC[C@H]1c1cccnc1`, for which the Potency result was “inactive”.

For `CC(c1cc2ccccc2s1)N(O)C(N)=O` (stereo not drawn), the Potency entry is “inactive”.

For `O=C=Nc1ccc(Cc2ccc(N=C=O)cc2)cc1`, the Potency entry was “inactive”.

`CC(C)c1ccc(O)c(C(C)C)c1`: the “activity change, negative = inhibition” value was 0.258% (inactive).

Turning to `CCC(=O)c1c(O)cc(O)cc1O`, the “activity change, negative = inhibition” value is 3.25% [at 53 µM] (inactive).

With `O=C1C(N(CO)C(=O)NCO)N(CO)C(=O)N1CO` (stereo not drawn), the Potency result is “inactive”.

Turning to `O=C(O)c1ccccc1C(c1ccc(O)cc1)c1ccc(O)cc1`, the Potency result was “inactive”.

Consider `CCSC(=O)N(CC)CC`, for which the “activity change, negative = inhibition” value is 0.103% (inactive).

In the case of `CC(=O)OCC=C(C)C`, the “activity change, negative = inhibition” value is 0.238% [at 53 µM] (inactive).

For `CC(CC=O)CCCC(C)(C)O` (stereo not drawn), the “activity change, negative = inhibition” value is 0.585% (inactive).

Turning to `O=Cc1ccccc1[N+](=O)[O-]`, the “activity change, negative = inhibition” value was -1.36% (inactive).

Regarding `COc1cc(C)c(Cc2cnc(N)nc2N)cc1OC`, the “activity change, negative = inhibition” value was 0.107% [at 53 µM] (inactive).

`CC(C)(C#N)c1cc(Cn2cncn2)cc(C(C)(C)C#N)c1`: the Potency entry is “inactive”.

On to `Nc1ccn([C@@H]2O[C@H](CO)[C@@H](O)C2O)c(=O)n1` (stereo partly drawn), for which the “activity change, negative = inhibition” value is -0.899% (inactive).

For `C1COC(NC(C2CC2)C2CC2)=N1`, the “activity change, negative = inhibition” value is 1.1% [at 53 µM] (inactive).

As to `FC(F)(F)C(F)(F)C(F)(F)C(F)(F)CCI`, the “activity change, negative = inhibition” value is 0.0687% [at 53 µM] (inactive).

For the compound `CC(=O)CCC=C(C)C`, the Potency result was “inactive”.

`O=[N+]([O-])c1ccccc1C(F)(F)F`: the Potency result was “inactive”.

For the compound `CC(CO)Oc1ccccc1` (stereo not drawn), the “activity change, negative = inhibition” value is 0.306% (inactive).

Consider `N[C@H]1CN(c2c(F)cc3c(=O)c(C(=O)O)cn(C4C[C@H]4F)c3c2Cl)CC12CC2` (stereo partly drawn), for which the “activity change, negative = inhibition” value was 2.63% [at 53 µM] (inactive).

For `COC(=O)c1nc(Cl)c(Cl)nc1N`, the “activity change, negative = inhibition” value is 0% [at 53 µM] (inactive).

As to `CCCC(=O)OCC(COC(=O)CCC)OC(=O)CCC`, the “activity change, negative = inhibition” value is 0.271% (inactive).

As for `CN1CCN(CCCN2c3ccccc3Sc3ccc(Cl)cc32)CC1`, the “activity change, negative = inhibition” value was 0.386% [at 53 µM] (inactive).

`C=CC(=O)CCCCC`: the “activity change, negative = inhibition” value was -0.275% (inactive).

In the case of `CCCCCCC(CCCCCCCCCCC(=O)OCC(COC(C)=O)OC(C)=O)OC(C)=O` (stereo not drawn), the “activity change, negative = inhibition” value is -0.526% [at 53 µM] (inactive).

Consider `Cl[Si](Cl)(c1ccccc1)c1ccccc1`, for which the “activity change, negative = inhibition” value is -0.206% (inactive).

On to `CCc1c(C(=O)NN2CCCCC2)nn(-c2ccc(Cl)cc2Cl)c1-c1ccc(Br)cc1`, for which the “activity change, negative = inhibition” value is 1.84% (inactive).

On to `O=C(O)CNC(=O)c1ccccc1`, for which the “activity change, negative = inhibition” value is -1.25% [at 53 µM] (inactive).

On to `CC1=NN(c2cc(Cl)c(S(=O)(=O)O)cc2Cl)C(=O)C1N=Nc1ccc(S(=O)(=O)O)cc1` (stereo not drawn), for which the “activity change, negative = inhibition” value was 17.5% (inactive).

With `CCN(CCCc1ccccc1)CCCc1ccccc1`, the “activity change, negative = inhibition” value was -0.411% [at 53 µM] (inactive).

Turning to `COc1ccc(Nc2ccccc2)c(C)c1`, the Potency entry was “inactive”.

Regarding `OCC(O)CN1CCN(c2ccccc2)CC1` (stereo not drawn), the “activity change, negative = inhibition” value was 6.17% [at 53 µM] (inactive).
